Compound activity: PubChem BioAssay, University of Kansas High Throughput Screening Laboratory
This excerpt belongs to a sample that is enriched for hits.
mHTT CaM bind = mHTT-calmodulin interaction abrogation; P42858; AlphaScreen His-mHTT/GST-CaM binding, luminescence; inhibition, % at 15 µM; 190,000 tested, 3.6% active;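 further: 0% = both proteins with DMSO and 100% = one protein alone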
Pf apPOL inh = Pf-apPOL DNA polymerase inhibition | 210,000 tested, 0.25% active | Recombinant Pf-apPOL, molecular beacon fluorescence, 1.5 h | inhibition, % at 10 µM
* hit, by the source's call; / = no result given; + = active, no number. No stated cut-off is given here; in the data, active means inhibition above about 50%; inactive means the rest.

SMILES | mHTT CaM bind | Pf apPOL inh
COCCN(CCOC)c1cc(C)nc(-n2cc([N+](=O)[O-])cn2)n1 | -8.0 | -4.3
Cc1ccc(CN2CCc3nc(Nc4ccc5c(c4)OCO5)ncc3C2)cc1 | 11.0 | -3.7
C=CCn1c(SCC(=O)Nc2sc3c(c2C#N)CCC(C)C3)nnc1-c1ccccc1 (centres undefined) | / | -7.0
CCNC(=O)c1nc(-c2oc3ccc(C)cc3c2C)no1 | -10.6 | 3.5
COc1ccc(NCC(O)Cn2c(C)c(C)c3ccccc32)c(OC)c1 (centres undefined) | 74.0* | -0.8
Cc1ccc(CNc2cc(-n3cccn3)ncn2)cc1 | -2.9 | -1.3
O=C1OC(c2ccccc2Br)=N/C1=C\C=C\c1ccccc1 | 45.0 | -5.9
COc1ccccc1-c1c(Cc2ccccc2)[nH]n2c(=O)cc(-c3ccccc3)nc12 | 67.3* | 1.8
O=C(O)c1ccc(NC2=CC(=NS(=O)(=O)c3ccccc3)c3ccccc3C2=O)cc1 | 62.0* | 6.7
Cn1cc2c3c(cccc31)CN(C(=O)Cc1ccccc1Cl)CC2 | 50.3* | -2.6
O=C(C=Cc1cc(Cl)cc2c1OCOC2)c1cc(Br)ccc1O | 2.0 | 1.8
O=S(=O)(Cc1ccccc1)N1CCC(Oc2cccc(C(F)(F)F)c2)CC1 | -25.2 | -8.0
O=C(NCCc1ccccc1)N1CCCC1c1ccc(Cl)cc1 (centres undefined) | -0.2 | -3.8
C#CCOc1ccc(/C=N\n2cnnc2N/N=C/c2ccc(OCC#C)c(OC)c2)cc1OC | + | /
COCCC1CCN(C(=O)c2nccc3ccccc23)CC1 | 6.6 | -0.9
O=C(c1cccnc1)N1CCCC2(C1)Nc1ccccc1NC2=NCc1ccccc1 (centres undefined) | 45.5 | -4.8
COc1ccc(C2Oc3ccccc3C3=C2C(c2cccs2)n2ncnc2N3)cc1OC (centres undefined) | 56.0* | -5.0
COc1ccc(/C=C2/N=C(C3CCCCC3)OC2=O)cc1OC | -1.0 | 0.4
Cc1cc(C)nc(SCCCCSc2nc(C)cc(C)n2)n1 | -7.0 | -5.9
Cc1ccc(Cl)cc1N1CCN(C(=O)C2Oc3ccccc3NC2=O)CC1 (centres undefined) | 81.2* | 0.1
c1csc(C2=NN3C(C2)c2ccccc2OC3c2ccc3c(c2)OCO3)c1 (centres undefined) | 14.0 | 0.9
Oc1cccc(Nc2nc(-c3ccccc3)cs2)c1 | 33.0 | -1.7
Cc1ccc(NC(=O)c2sc3ncn(Cc4ccccc4F)c(=O)c3c2C)cc1Cl | -6.0 | -16.6
Cc1ccc(NC(=O)C(=O)NCC(O)c2cccc3ccccc23)cc1F (centres undefined) | -16.5 | -8.8
O=C(NCc1cccs1)N(CCc1cccs1)C1CC1 | -4.6 | 1.0
SMILES | mHTT CaM bind | Pf apPOL inh
Cc1ccc(C(=O)NCCC(C)C)c(C2CCNCC2)n1 | 5.0 | -3.5
O=C(N1CCC(n2nc(-c3ccsc3)ccc2=O)CC1)C1(c2ccccc2)CC1 | -1.0 | -2.0
CC(=O)Nc1ccc2c(c1)Sc1ncccc1C(=O)N2C | -2.8 | 0.2
COc1ccc(S(=O)(=O)N=C2C=C(Nc3ccc(C)cc3)C(=O)c3ccccc32)cc1 | 75.0* | -3.0
O=C(Nc1nc2ccccc2n1CCN1CCCCC1)c1ccccc1 | 33.8 | -2.7
O=C(NCCn1ccc2ccccc21)C1(c2ccc(Cl)cc2)CCCC1 | 83.0* | 8.4
Cc1ccc(C)c(NC(NC(=O)c2cc([N+](=O)[O-])cc([N+](=O)[O-])c2)C(Cl)(Cl)Cl)c1 (centres undefined) | 70.0* | 2.0
O=C1C(=Cc2ccccc2Br)Oc2cc(O)ccc21 | 0.7 | -2.0
CCCCNC(=O)c1cnn2c(C)c(Cc3cc(C)ccc3C)c(C)nc12 | 11.0 | -0.5
Cc1nc(CC(=O)NC2CCc3[nH]c4cc(Cl)cc(Cl)c4c3C2)c(C)s1 (centres undefined) | 77.6* | 0.7
C=C1CCN([C@@H](CC(C)C)C(=O)NCCCc2ccccc2)S(=O)(=O)c2ccccc21 | 64.6* | -1.0
O=[N+]([O-])c1cc(Cc2ccccc2)ccc1O | 25.9 | 7.1
COc1ccc(C2=COC3(CCCN(C(=O)c4ccc(F)cc4)C3)C2)cc1 (centres undefined) | -3.8 | -8.9
O=C(c1ccc(-c2cccnc2)nc1)N1CCN(c2ccccc2)CC1 | 7.0 | -0.5
CC1=NOC(=O)/C1=C/c1ccc(N2CCOCC2)cc1 | 16.0 | 5.1
CCN1C(=O)Cc2ccccc2C1C(=O)N1CCN(c2cccc(Cl)c2)CC1 (centres undefined) | 5.1 | 2.8
COc1cccc(C=C2Oc3c(ccc4c3CN(c3ccc5c(c3)OCCO5)CO4)C2=O)c1OC | 77.3* | -2.9
CCCCN(C)C(=O)c1cc2c(n1C)CCN(Cc1cccc(F)c1)C2 | 45.4 | -5.7
COc1ccc(-c2c3c(=O)n(C)c(=O)n(C)c3cn2-c2ccccc2O)cc1 | 21.0 | 92.3*
CC(C)Sc1ccc(CC(=O)NCCN2CCN(S(C)(=O)=O)CC2)cc1 | -10.0 | -2.0
COc1ccc(C2CC(c3ccccc3Cl)Nc3nc(N)nn32)cc1OC (centres undefined) | 25.5 | -5.6
Cn1nc(C(=O)N2CCc3[nH]nc(-c4ccccc4)c3C2)c2ccccc21 | 87.4* | -6.2
Cc1cc(Br)ccc1NS(=O)(=O)c1ccc2nc(-c3ccccc3)[nH]c2c1 | -2.0 | -9.1
Cc1ccnc(NC(=O)c2ccc(-c3nc(-c4ccccc4)no3)cc2)c1 | -5.2 | -3.1
O=C(c1cc2ccccc2[nH]1)N1CCC2(CC1)NC(=O)N(Cc1ccc(Cl)cc1)C2=O | 99.0* | -1.5
SMILES | mHTT CaM bind | Pf apPOL inh
Cn1nc(C(=O)NCc2ccc(Cl)cc2)c2c1CCN(C(=O)Cc1ccccc1)C2 | 94.8* | 2.5
COCCN(CCOC)S(=O)(=O)c1ccc(C(=O)Nc2nnc(C)o2)cc1 | 22.0 | -57.9
O=c1[nH]c2ccc(Br)cc2c(-c2ccccc2)c1C1=NNC(c2ccco2)C1 (centres undefined) | 100.0* | -2.2
O=[N+]([O-])c1cc2c(cc1C=Nc1ccc(O)cc1)OCO2 | 21.7 | /
Clc1cccc(CN2CCc3nc(N4CCN(c5ccccn5)CC4)ncc3C2)c1 | 45.8 | -0.5
O=C(NNc1nc(-c2ccccc2)c2cc(Br)ccc2n1)C12CC3CC(CC(C3)C1)C2 | 2.5 | -4.9
Cc1noc(C)c1CC(=O)N1CCCn2cc(-c3ccccc3F)nc21 | 3.6 | -0.3
Nc1c(C(=O)Nc2ccc(F)cc2)nnn1-c1ccc2c(c1)OCCO2 | 0.0 | -0.7
O=C1N=C(N2CCOCC2)S/C1=C\c1cccs1 | -5.0 | 5.6
CC(C)CC1C(=O)N(Cc2cn(CC3CCCCC3)nn2)CCS(=O)(=O)N1Cc1ccc(-c2ccncc2)cc1 (centres undefined) | 64.8* | -2.1
O=C1CNC(=S)N1CCc1c[nH]c2ccccc12 | / | 12.3
Cc1ccc(-c2nc3ccccn3c2NC(=O)C(C)(C)C)cc1 | 14.0 | 2.2
Cc1ccc(S(=O)(=O)N2CCc3nc(NC(=O)c4ccnn4C)sc3C2)cc1 | 22.4 | -2.8
Cc1ccsc1CCNS(=O)(=O)c1ccc2[nH]c3c(c2c1)CCCCC3 | 96.2* | -1.9
O=C(CN1CCC(c2nc(-c3ccccc3)no2)CC1)NCc1ccccc1 | -3.6 | -3.5
N#CC1=C(N)C(C#N)(C#N)C(c2ccc(I)cc2)C=C1C1CC1 (centres undefined) | 58.0* | 0.7
Cc1ccc2c(c1)NC(C)(C)c1ssc(=Nc3ccc(Cl)cc3Cl)c1-2 | 61.6* | /
O=C(c1ccco1)N1CCC(O)(c2ccccc2)C(N2CCCC2)C1 (centres undefined) | 14.5 | 2.2
Cc1cccc(-n2ncc3c(N4CCOCC4)ncnc32)c1 | 1.1 | 0.0
